Assay results: PubChem BioAssay AID1159580 (chemical genetic matrix, 2015)
Values joined by “and” are separate entries in the source; they are usually repeats but may differ in a detail not shown here. Equal entries are not always repeated. The campaign covered roughly 5,500 compounds. About 2,000 (36%) were called active. About 18% were inconclusive and are not listed. Cut-off read from the data, not from the text of the source: active = normalized growth mostly below about 0.91 (no sharp cut-off); inconclusive = no clear call, values can overlap the other calls; inactive = mostly above about 0.92. Some of the results follow.

Assay: chemical genetic growth profiling, strain panel (AID 1159580);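 note: tested at 20 µM; growth read once vehicle control cultures reached saturation at 30 °C; 1 = growth at the plate median or of vehicle wells; lower values mean less growth of the strain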
Conditions: S. cerevisiae deletion strains, growth OD

Measured: normalized growth

O=C1NC(O)=NC1(c1ccccc1)c1ccccc1
inactive: locus YAL013W, strain DEP1, active compounds read low 1.01 and 0.988 | locus YAL021C, strain ccr4, active compounds read low 1.01 | locus YAL026C, strain drs2, active compounds read low 1.01 | locus YAL030W, strain snc1, active compounds read low 1.02 | locus YAL040C, strain CLN3, active compounds read low 0.959 | locus YBL061C, strain skt5, active compounds read low 1.01 | locus YBR009C, strain hhf1, active compounds read low 1 | locus YBR021W, strain FUR4, active compounds read low 0.995 | locus YBR023C, strain chs3, active compounds read low 1.03 | locus YBR171W, strain sec66, active compounds read low 1.02 | locus YBR229C, strain ROT2, active compounds read low 1 | locus YBR231C, strain swc5, active compounds read low 1.02 | locus YBR279W, strain paf1, active compounds read low 1.01 | locus YCL011C, strain gbp2, active compounds read low 1.02 | locus YCL016C, strain dcc1, active compounds read low 1.02 | locus YCL029C, strain bik1, active compounds read low 1.03 | locus YCL061C, strain MRC1 (second series), active compounds read low 0.986 | locus YCL061C, strain MRC1, active compounds read low 1.01 | locus YCL069W, strain vba3, active compounds read low 1.02 | locus YCR088W, strain abp1, active compounds read low 1.01 | locus YDL005C, strain med2, active compounds read low 1.03 | locus YDL035C, strain GPR1, active compounds read low 1.01 | locus YDL040C, strain nat1, active compounds read low 1.02 | locus YDL074C, strain BRE1, active compounds read low 1.02 | locus YDL101C, strain DUN1, active compounds read low 1.01 | locus YDL134C, strain PPH21, active compounds read low 1.01 | locus YDL185W, strain tfp1, active compounds read low 1.01 | locus YDL192W, strain arf1, active compounds read low 1.01 | locus YDR001C, strain nth1, active compounds read low 1.02 | locus YDR069C, strain doa4, active compounds read low 0.999 | locus YDR101C, strain arx1, active compounds read low 1.01 | locus YDR137W, strain rgp1, active compounds read low 1.04 | locus YDR150W, strain NUM1, active compounds read low 1.01 | locus YDR159W, strain sac3, active compounds read low 0.98 | locus YDR162C, strain NBP2, active compounds read low 1.01 | locus YDR195W, strain ref2 0.987 | locus YDR297W, strain sur2, active compounds read low 1.02 | locus YDR318W, strain mcm21, active compounds read low 1.02 | locus YDR334W, strain swr1, active compounds read low 1.01 | locus YDR335W, strain msn5, active compounds read low 1.02 | locus YDR363W, strain ESC2, active compounds read low 0.954 | locus YDR388W, active compounds read low 1.02 | locus YDR392W, strain spt3, active compounds read low 0.932 | locus YDR502C, strain sam2, active compounds read low 1 | locus YEL003W, strain gim4, active compounds read low 1 | locus YEL037C, strain rad23, active compounds read low 1.01 | locus YEL061C, strain CIN8 (second series), active compounds read low 1.02 | locus YEL061C, strain CIN8, active compounds read low 1.01 | locus YER002W, strain NOP16, active compounds read low 0.972 | locus YER015W, strain faa2, active compounds read low 1 | locus YER016W, strain bim1, active compounds read low 1.02 | locus YER110C, active compounds read low 1.01 | locus YER111C, strain swi4, active compounds read low 1.02 | locus YER155C, strain BEM2 (second series), active compounds read low 0.994 | locus YER155C, strain BEM2, active compounds read low 1.02 | locus YER167W, strain BCK2, active compounds read low 1.01 | locus YFR010W, strain ubp6, active compounds read low 1.01 | locus YGL078C, strain dbp3, active compounds read low 1.01 | locus YGL086W, strain mad1, active compounds read low 0.997 | locus YGL167C, strain pmr1, active compounds read low 1.03 | locus YGL173C, strain kem1, active compounds read low 1.01 | locus YGL227W, strain vid30, active compounds read low 1.02 | locus YGL240W, strain doc1, active compounds read low 1.01 | locus YGL248W, strain PDE1, active compounds read low 1.01 | locus YGL253W, strain hxk2, active compounds read low 1.01 | locus YGR078C, strain PAC10, active compounds read low 1.01 | locus YGR135W, strain pre9, active compounds read low 1.01 | locus YGR229C, strain SMI1, active compounds read low 0.998 | locus YGR252W, strain gcn5, active compounds read low 0.923 | locus YHR013C, strain ard1, active compounds read low 1.02 | locus YHR027C, strain rpn1, active compounds read low 1.01 | locus YHR030C, strain SLT2, active compounds read low 1.01 and 0.991 | locus YHR079C, strain IRE1 (second series), active compounds read low 1.03 | locus YHR079C, strain IRE1, active compounds read low 0.991 | locus YHR094C, strain hxt1, active compounds read low 1.01 | locus YHR129C, strain ARP1, active compounds read low 1.01 | locus YHR142W, strain chs7, active compounds read low 1.03 | locus YHR200W, strain rpn10, active compounds read low 1.01 | locus YIL066C, strain RNR3, active compounds read low 1.02 | locus YIL073C, strain SPO22, active compounds read low 1.03 | locus YIL125W, strain kgd1, active compounds read low 1.01 | locus YIR030C, strain dcg1, active compounds read low 1.01 | locus YJL092W, strain hpr5, active compounds read low 1.01 | locus YJL095W, strain BCK1 (second series), active compounds read low 1.02 | locus YJL095W, strain BCK1, active compounds read low 1.01 | locus YJL115W, strain asf1, active compounds read low 1.01 | locus YJL129C, strain trk1, active compounds read low 1.02 | locus YJL134W, strain LCB3, active compounds read low 1 | locus YJL154C, strain vps35, active compounds read low 1.02 | locus YJL164C, strain tpk1, active compounds read low 1.01 | locus YJL166W, strain qcr8, active compounds read low 1.02 | locus YJL168C, strain set2, active compounds read low 1.01 | locus YJL187C, strain SWE1 (second series), active compounds read low 1.02 | locus YJL187C, strain SWE1, active compounds read low 1.02 | locus YJR043C, strain POL32, active compounds read low 1.01 | locus YJR066W, strain TOR1, active compounds read low 0.96
